Experimental data from PubChem BioAssay AID1159580 (chemical genetic matrix, 2015).
The campaign covered roughly 5,500 compounds. About 2,000 (36%) were called active. About 18% were inconclusive and are not listed. Cut-off read from the data, not from the text of the source: active = normalized growth mostly below about 0.91 (no sharp cut-off); inconclusive = no clear call, values can overlap the other calls; inactive = mostly above about 0.92. The list shows a part of the results.

Assay: chemical genetic growth profiling, strain panel (AID 1159580);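 note: tested at 20 µM; growth read once vehicle control cultures reached saturation at 30 °C; 1 = growth at the plate median or of vehicle wells; lower values mean less growth of the strain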
Conditions: S. cerevisiae deletion strains, growth OD

Measured: normalized growth

O=S(=O)(c1cccc2c(Cl)cccc12)N1CCCNCC1
inactive: locus YAL040C, strain CLN3, active compounds read low 0.99 | locus YDR363W, strain ESC2, active compounds read low 1 | locus YER002W, strain NOP16, active compounds read low 0.988 | locus YGR078C, strain PAC10, active compounds read low 0.986 | locus YMR263W, strain SAP30, active compounds read low 1 | locus YNL128W, strain TEP1, active compounds read low 1.01 | locus YNL175C, strain NOP13, active compounds read low 1.03 | locus YNL197C, strain WHI3, active compounds read low 1.03 | locus YNL224C, strain SQS1, active compounds read low 1.01 | locus YOR083W, strain WHI5 (second series), active compounds read low 1.02 | locus YPL241C, strain CIN2, active compounds read low 1
